Screening data from PubChem BioAssay.
In the library only some 12% were active in any assay of this set; here they are far more common.
Sfp inh – inhibitors of Bacillus subtilis Sfp phosphopantetheinyl transferase. 310,000 compounds, 3.5% hits. Q9F4F7. Biochemical Sfp PPTase activity, qHTS. Potency, µM, without a hit: largest response in the series, negative = inhibition, most hits filed as inhibitors. AID 1490;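 further: the enzyme is Sfp with the accession as filed and its product quenches rhodamine fluorescence; 0% = enzyme reaction without inhibitor and -100% = no enzyme wells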
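After 15 min at room temperature with compound, 15 nM Sfp received 5 uM rhodamine-CoA plus 12.5 uM BHQ-2-ybbR (50 mM Hepes pH 7.6, 10 mM MgCl2). Rate came from the fluorescence difference over 30 min, ex 525/em 598 nm.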
HP1b chromo inh – blocks HP1-beta chromodomain binding to methylated histone tails | AID 540317 | AlphaScreen HP1-beta / biotin-H3K9me3 peptide binding | Potency, µM (highest dose often 114 µM), for the others: at the top dose activity change, negative = inhibition, actives largely listed as inhibitors | P83916 | 390,000 compounds, 0.56% hits; further: nearly all actives have a fitted effect of over 70% in size
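HP1-beta protein (50 nM final) preincubated 30 min at room temperature with biotinylated H3(1-18)K9me3 peptide (50 nM) in PBS pH 7.4, 0.01% Tween-20, then compound added for 30 min. AlphaScreen streptavidin donor/nickel chelate acceptor beads (10 ug/mL final), 30 min dark, luminescence read.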
G9a inh – G9a (human) methyltransferase inhibition; Q96KQ7; G9a H3K9 monomethylation, AlphaScreen, 2 h; Potency, µM (top dose mostly 102 µM), for the others: at the top dose activity, negative = inhibition, hits mostly inhibitors; 350,000 compounds, 8.8% hits; AID 504332; further: on the % scale 0 is the no-effect control and ±100 the full control effect; nearly all actives have a fitted effect of over 75% in size
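AlphaScreen read-out: biotin-H3K9 peptide (500 nM) methylation by 20 nM enzyme with 20 uM SAM, 2 h at room temperature after 15 min compound preincubation; anti-monomethyl H3K9 antibody plus donor/acceptor beads, 10 min dark.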
BAZ2B inh – BAZ2B (human) inhibition; Q9UIF8; 360,000 compounds, 4.4% hits; AlphaScreen BAZ2B-H3K14Ac peptide displacement; Potency, µM (top dose mostly 114 µM), inactives show at the highest dose activity change, negative = inhibition, hits mostly inhibitors; further: on the % scale 0 is the no-effect control and ±100 the full control effect; nearly all actives have a fitted effect of over 60% in size
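AlphaScreen displacement of biotin-H3(5-23)K14Ac peptide (50 nM final) from BAZ2B (50 nM final) in PBS pH 7.4, 0.01% Tween-20; complex preformed 30 min RT, then compounds (top 110 uM) 30 min RT, beads 20 min dark.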
JMJD2A Tudor – JMJD2A Tudor domain (human) inhibition | AID 504339 | 390,000 compounds, 4.4% hits | Potency, µM (titrated, usually from 114 µM), without a hit: at the highest dose activity change, negative = inhibition, usual class: inhibitors | O75164 | AlphaScreen JMJD2A-Tudor / H3K4me3 peptide binding; further: on the % scale 0 is the no-effect control and ±100 the full control effect; nearly all actives have a fitted effect of over 50% in size
L3MBTL1 inh – inhibitors of human L3MBTL1; Potency, µM (series often up to 57.1 µM), inactives show at the highest dose activity, negative = inhibition, usual class: inhibitors; AlphaScreen L3MBTL1–H3K9me1 peptide binding; AID 485360; 230,000 compounds, 0.66% hits; further: on the % scale 0 is the no-effect control and ±100 the full control effect; nearly all actives have a fitted effect of over 60% in size
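L3MBTL1 (50 nM) pre-complexed 30 min with biotinylated H3(1-15)K9me1 peptide (75 nM), then compounds added for 30 min at room temperature; AlphaScreen streptavidin donor/nickel chelate acceptor beads (10 ug/mL final) read after 30 min dark incubation.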
Starred values were filed as active, the others as inactive; [ ] = another dose, or the depositor's remark. The call rests on the fitted dose curve; in most records, active means well fitted curve in the direction sought with a large enough effect; inconclusive means small, poorly fitted or top-dose-only effect, or another doubt; inactive means no such curve, though single readings can be large; an effect the other way counts as inactive or inconclusive. Potency means the concentration at half of the fitted maximal effect.

`C[N+](C)(C)CCCN1C(=O)CCCC1=O` gave Sfp inh -25%, HP1b chromo inh 16%, G9a inh -53%, BAZ2B inh inconclusive, JMJD2A Tudor 56µM* and L3MBTL1 inh 0%.
CCc1cccc(NC(=O)CCS(=O)(=O)c2cc3c(cc2C)NC(=O)CO3)c1 was read as Sfp inh 7%, HP1b chromo inh 33%, BAZ2B inh -4%, JMJD2A Tudor -2% and L3MBTL1 inh -1%.
CC(=O)NC(CC(=O)OCC(=O)c1c(N)n(C)c(=O)n(C)c1=O)c1ccccc1 (configuration not stated) was read as Sfp inh 21%, HP1b chromo inh -12%, G9a inh -11%, BAZ2B inh -18%, JMJD2A Tudor 13µM* and L3MBTL1 inh -13%.
Screening CN(C)CCCN(C(=O)COc1ccccc1)c1nc2c(F)cccc2s1 returned Sfp inh -7%, HP1b chromo inh 58%, G9a inh -46%, BAZ2B inh -8%, JMJD2A Tudor -10%[11.4 µM] and L3MBTL1 inh -8%.
Screening Cc1cc(C)c2c(-n3cccc3)c(C(=O)NCCc3ccccc3)sc2n1 returned HP1b chromo inh 0%, G9a inh -43%[59 µM], BAZ2B inh -11% and JMJD2A Tudor -25%.
`C=CCOc1ccc(/C=C2\C(=N)N3N=C(S(=O)(=O)CC)SC3=NC2=O)cc1OC` gave Sfp inh 19%, HP1b chromo inh 11%, G9a inh 2%[59 µM], BAZ2B inh inconclusive and JMJD2A Tudor -12%.
Screening CCCCn1c(N)c(N(CCOC)C(=O)CSCc2c(C)noc2C)c(=O)[nH]c1=O returned Sfp inh 18%, HP1b chromo inh 34%, G9a inh -3%, BAZ2B inh -17% and JMJD2A Tudor -10%.
`CC1CCc2c(C(=O)Nc3cccc(-c4nn[nH]n4)c3)csc2C1` (configuration not stated) gave Sfp inh -13%, HP1b chromo inh 19%, G9a inh 50µM*, BAZ2B inh -28% and JMJD2A Tudor -26%.
Screening CC(C)(C)OC(=O)N1CCC[C@H]1C(=O)N/N=C/c1cccc2cccnc12 returned Sfp inh 45µM*, HP1b chromo inh 34%, G9a inh 4%, BAZ2B inh inconclusive, JMJD2A Tudor -15% and L3MBTL1 inh -11%.
CCOc1cc(C(=S)N2CCOCC2)ccc1OC was read as Sfp inh -30%, HP1b chromo inh -18%, G9a inh 10µM*, BAZ2B inh 1% and JMJD2A Tudor -17%.
`CC1CN(S(=O)(=O)c2cccc(-c3csc(-c4ccccc4)n3)c2)CC(C)O1` (configuration not stated) gave Sfp inh -6%, HP1b chromo inh -5%, G9a inh 18µM*, BAZ2B inh 0% and JMJD2A Tudor -1%.
Screening CCn1c(SCC(N)=O)nnc1-c1ccco1 returned Sfp inh 6%, HP1b chromo inh 12%, G9a inh 9%, BAZ2B inh 10%, JMJD2A Tudor -7% and L3MBTL1 inh 1%.
COc1ccc(-c2c(C#N)c(SCC(=O)Nc3ccc(C)c(C)c3)nc(C)c2C(=O)Nc2ccccc2)cc1OC was read as HP1b chromo inh 8%, G9a inh 2%[59 µM], BAZ2B inh 1% and JMJD2A Tudor -19%.
CCOc1ccc(-n2c(CCc3ccccc3)n[nH]c2=S)cc1 was read as Sfp inh -14%, HP1b chromo inh 5%, G9a inh inconclusive, BAZ2B inh -15%, JMJD2A Tudor 16µM* and L3MBTL1 inh -10%.
Cc1oc(-c2ccc(Cl)cc2)cc1-c1nn2c(-c3ccco3)nnc2s1 was read as Sfp inh -24%, G9a inh inconclusive, BAZ2B inh 35µM* and L3MBTL1 inh -12%.
`COc1ccc(/C=C/C(=O)Oc2ccc(C)c(C)c2)cc1OC` gave Sfp inh 8.9µM*, HP1b chromo inh 32%, G9a inh 49% and JMJD2A Tudor 26%.
Screening CC(NC(=O)Cn1ccc2cc(S(=O)(=O)N3CCCCCC3)ccc21)c1ccccc1 (configuration not stated) returned HP1b chromo inh 13%, G9a inh -17%[59 µM], BAZ2B inh -15% and JMJD2A Tudor -11%.
